In all, about 48,000 compounds went through this assay and about 13,000 (27%) showed an effect of 50% or more. The list shows a part of the results.
System: Wolbachia pipientis
Assay: Anti-Wolbachia Cell-Based Screen
Type: functional
Set-up: scale not given: in the data most compounds retested in dose-response had high values
Conditions: 5 µM

SMILES	Percent Effect
O=C(CN1CCOC1=O)N1CC[C@@H](c2ccc3ccccc3c2)[C@H](O)C1	1.475%
CCc1nc(CN2CCN(C(=O)CCc3ccccc3)CC2)cs1	19.11%
O=C(COCc1nc(-c2ccncc2)no1)NC1CCCCC1	-10.3%
CNc1oc(-c2ccc(S(=O)(=O)N(C)C)o2)nc1C#N	100.4%
O=C(O)CCCC(=O)N1CCC(c2noc3cc(F)ccc23)CC1	110.7%
COC(=O)CNC(=O)c1sccc1N(C)S(=O)(=O)c1ccc(Cl)cc1	108.4%
CCn1cnnc1CNC(=O)CCC(=O)c1ccc2c(c1)OCCO2	5.212%
CN(Cc1nccn1CC(F)(F)F)C(=O)c1cccc(N(C)C)c1	107.5%
Cn1c(CN2CCN(CC3CCCO3)CC2)nc2ccccc21 (centres undefined)	-23.45%
Cc1cn([C@@H]2CC3(CCNCC3)OC[C@@]2(C)O)c(=O)[nH]c1=O	120.3%
CCCOCCOC(=O)c1ccc2c(c1)[nH]c(=O)n2C	-3.927%
O=C(CCc1ccccc1)NCC1CCN(Cc2ccsc2)CC1	3.98%
Cc1cnn(C2CN(CC(O)c3ccc(F)cc3)C2)c1 (centres undefined)	3.544%
CN(C)C(=O)Cn1ccc2cc(NC(=O)N3CCOCC3)ccc21	-7.307%
CCC(O)CN(Cc1cccc(C(=O)N(C)C)c1)c1ccccc1 (centres undefined)	6.575%
CCN(Cc1ccc2c(c1)OCO2)C(=O)c1ccc(=O)n(C)c1	-0.5548%
CC(C)C(=O)N1CCC2(CC1)NC(=O)[C@H]1CN(Cc3cccnc3)C[C@H]12	-21.16%
COC(=O)NCc1ccc(NC(=O)CC2=CCCCC2)cc1	-4.854%
O=C(O)CN1CCC(c2ccccc2)CC1	-2.297%
COCC(=O)NC[C@@]1(COc2cccnc2)C[C@@H](O)[C@@H](O)C1.Cl	-0.8237%
COCCN(C)C(=O)c1ccc(OC)cc1O	-1.632%
CC(=O)Nc1ncc(S(=O)(=O)Nc2ccc(F)cc2)s1	1.75%
CCN(c1cccc(F)c1)S(=O)(=O)c1cc(C(=O)O)cc2c1CCC2	-8.987%
N#Cc1ccc(N2CCN(c3ncccn3)CC2)c(C(F)(F)F)c1	0.2646%
COc1ccc(-c2ccc(C(=O)O)c(F)c2)c(F)c1	-9.144%
Cc1cc(CN(C)C(=O)NCc2cccc(N3CCCC3=O)c2)no1	2.405%
COCCN1C(=O)[C@H]2CC[C@@H]1CN(c1nccc(C3CCCC3)n1)C2	-7.608%
CCC[C@H]1CN(Cc2ccc(N(C)C)nc2)C[C@@H]1NC(=O)CSC	-2.183%
COCCCNC(=O)CN(C)C(=O)c1cc(C)sc1C	-3.68%
